Where “and” joins values, the source holds several entries; their conditions need not be identical. Identical values can stand only once. Inconclusive results are not listed. Some structures have more than one record in an assay (separate samples or runs), and their calls can disagree. Calls of active or inactive are those of the source. The call rests on the fitted dose curve.
Assay: p53 small molecule agonists, cell-based qHTS assay with human liver microsomes: qHTS cell viability counter screen (AID 1963579); further: nearly all actives have a fitted effect of over 45% in size
Settings: p53RE-bla HCT-116 viability, ATP luminescence, 16 h, HLM; series mostly up to 66 µM; activity change, negative = cytotoxicity: at the top concentration
Description: National Center for Advancing Translational Sciences [NCATS]
Division of Preclinical Innovation [DPI]
U.S. Environmental Protection Agency [EPA]
National Institutes of Environmental Health Sciences [NIEHS]
National Toxicology Program [NTP]
U.S. Food and Drug Administration [FDA]
p53, a tumor suppressor protein, is activated following cellular insult, including DNA damage and other cellular stresses. The activation of p53 regulates cell fate by inducing DNA repair, cell cycle arrest, apoptosis, or cellular senescence. The activation of p53, therefore, is a good indicator of DNA damage and other cellular stresses. […] The activation of the reporter gene under culture conditions can be detected by fluorescence intensity. This cell line was used to screen the Tox21 10K compound library in the condition of presence of human liver microsomes and to identify agonists that activate the p53 signaling pathway after in vitro metabolic activation (Ooka et al., Archive of Toxicology 96:1975-1987, 2022).
Tox21 Assay Protocol Summary:
The p53RE-bla cells were dispensed at 4,000cells/3ul/well in 1536-well black-clear bottom plates. After the assay plates were incubated at 37 C, 5% CO2 incubator for 5 hours, 23 nL of compounds dissolved in DMSO, positive controls or DMSO only was transferred to the assay plate. Following compound addition, 3 uL of human liver microsomes (XenoTech, Kansas City, KS) at final concentration of 0.5 mg/mL and 1uL of B-Nicotinamide adenine dinucleotide 2'-phosphate (NADPH) at final concentration of 0.5 mg/mL were transferred to the assay plate. The plates were incubated at 37 C for 16 hours. 1 uL of LiveBLAzer detection mixture was added to each well and the plates were incubated at room temperature in the dark for 2 h. Fluorescence intensity at 460 and 530 nm emission and 405 nm excitation were measured by an Envision plate reader. For cell viability readout that measures cytotoxicity, 4 ul/well of CellTiter-Glo reagent was added into the assay plates using a Flying Reagent Dispenser. After 30 min incubation at room temperature, the luminescence intensity in the plates was measured using a ViewLux plate reader.
In the case of `COc1ccc(C(=O)NCc2ccc(OCCN(C)C)cc2)cc1OC`, the “activity change, negative = cytotoxicity” value is reported as 8.41% [at 30.3 µM] (inactive). With `COc1ccc2nc(N)sc2c1` the Potency was “inactive”. In the case of `CC1CC(O)CC(C)(C)C1` (stereo not given), the “activity change, negative = cytotoxicity” value is reported as 5.57% (inactive). In the case of `c1ccc2c(c1)CCc1ccccc1N2`, the “activity change, negative = cytotoxicity” value is reported as 16.9% [at 30.3 µM] (inactive). In the case of `CCC(C(=O)OCCOCCN(CC)CC)c1ccccc1` (stereo not given), the “activity change, negative = cytotoxicity” value is reported as -3.86% [at 30.3 µM] (inactive). With `CN1[C@@H]2CC[C@H]1CC(NC(=O)n1c(=O)[nH]c3ccccc31)C2` (stereo not given in full) the “activity change, negative = cytotoxicity” value was -0.222% [at 30.3 µM] (inactive). With `CCOC(=O)c1ccc(N)cc1` the Potency was “inactive”. In the case of `O=C(OC(=O)c1ccccc1)c1ccccc1`, the “activity change, negative = cytotoxicity” value is reported as -8.19% (inactive). For `CCCC(=O)OCC(COC(=O)CCC)OC(=O)CCC`, the “activity change, negative = cytotoxicity” value was -27% (inactive). With `O=S(=O)(O)c1cc(O)c(O)c(S(=O)(=O)O)c1` the “activity change, negative = cytotoxicity” value was -6.61% (inactive). In the case of `CC(=O)c1ccc2c(c1)CCCC2`, the “activity change, negative = cytotoxicity” value is reported as -1.28% (inactive). With `CC(C)C(=O)c1ccccc1` the “activity change, negative = cytotoxicity” value was 5.21% (inactive). With `Nc1nc(=O)n([C@@H]2O[C@H](CO)[C@@H](O)[C@@H]2F)cc1I` the “activity change, negative = cytotoxicity” value was 1.05% [at 30.3 µM] (inactive). For `N[C@H](C(=O)O)c1ccc(O)cc1`, the activity change, negative = cytotoxicity was 0.34% [at 13.5 µM] (inactive). In the case of `CN(C)c1ccc(/C=C/c2ccc([N+](=O)[O-])cc2)cc1`, the activity change, negative = cytotoxicity is reported as 0.0681% [at 5.99 µM] (inactive). For `CN(C)c1cc(NC(=O)CNC(C)(C)C)c(O)c2c1C[C@H]1C[C@H]3[C@H](N(C)C)C(=O)C(C(N)=O)=C(O)[C@@]3(O)C(=O)C1=C2O`, the “activity change, negative = cytotoxicity” value was -8.28% [at 30.3 µM] (inactive). In the case of `O=C1OC2(c3ccc(O)cc3Oc3cc(O)ccc32)c2ccccc21`, the Potency is reported as “inactive”. With `CCO[Si](OCC)(OCC)c1ccccc1` the “activity change, negative = cytotoxicity” value was 5.73% (inactive). For `C=CC(O)CCCCC` (stereo not given), the “activity change, negative = cytotoxicity” value was -1.67% (inactive). For `COC(=O)c1ccccc1C(=O)c1ccc(OCCN2CCCCC2)cc1`, the “activity change, negative = cytotoxicity” value was 1.7% [at 30.3 µM] (inactive). For `N[C@@H](Cc1c[nH]c2ccccc12)C(=O)O`, the Potency was “inactive”. In the case of `NC(=O)c1ccc(N)cc1`, the “activity change, negative = cytotoxicity” value is reported as -4.77% (inactive). In the case of `Cc1c(N)cccc1C(F)(F)F`, the “activity change, negative = cytotoxicity” value is reported as -12.3% [at 30.3 µM] (inactive). With `CC(=O)Oc1cccc(O)c1` the “activity change, negative = cytotoxicity” value was -6.44% [at 30.3 µM] (inactive). In the case of `CC(C)C(=O)OC(=O)C(C)C`, the “activity change, negative = cytotoxicity” value is reported as -0.592% (inactive). For `O[C@@H]([C@H](O)[C@H](O)CBr)[C@H](O)CBr`, the “activity change, negative = cytotoxicity” value was -3.78% (inactive). With `CN(C)CCCNCCCN` the “activity change, negative = cytotoxicity” value was -0.773% (inactive). In the case of `C1C[C@@H]2[C@H]3CC[C@H](C3)[C@@H]2C1`, the “activity change, negative = cytotoxicity” value is reported as 0.747% (inactive). In the case of `Cn1c(=O)c2c(ncn2C)n(C)c1=O`, the Potency is reported as “inactive”. With `Cc1ccc(S(=O)(=O)NC(=O)NC2CCCCCCC2)cc1` the “activity change, negative = cytotoxicity” value was -9.32% [at 30.3 µM] (inactive). In the case of `CCCCCC(C)=O`, the Potency is reported as “inactive and 12.9 µM (active)”. In the case of `N=c1nc(N2CCCCC2)cc(N)n1O`, the “activity change, negative = cytotoxicity” value is reported as 1.66% [at 30.3 µM] (inactive). In the case of `Cc1cccc(C)c1NC(=O)CN1CCCCCC1`, the “activity change, negative = cytotoxicity” value is reported as 4.45% [at 30.3 µM] (inactive). In the case of `CCCCCCN`, the “activity change, negative = cytotoxicity” value is reported as -8.89% (inactive). With `Clc1cc(Cl)c(Cl)c(Cl)c1Cl` the “activity change, negative = cytotoxicity” value was 0.188% (inactive). For `CC1=CCC(=O)O1`, the “activity change, negative = cytotoxicity” value was -0.114% (inactive). In the case of `CCOC(=O)c1ccc(C)cc1`, the “activity change, negative = cytotoxicity” value is reported as 0.723% (inactive). In the case of `C=C(C)C(=O)OCCOCCOCCOC(=O)C(=C)C`, the Potency is reported as “inactive”. For `CCOCCOCC`, the “activity change, negative = cytotoxicity” value was 6.44% (inactive). In the case of `CC1=CCC(C(C)(C)O)CC1` (stereo not given), the Potency is reported as “inactive”.

Source: PubChem BioAssay (Tox21)
On the % scale 0 is the no-effect control and ±100 the full control effect; potency means the concentration at half of the fitted maximal effect.
